Out of some 48,000 compounds screened, about 13,000 (27%) showed an effect of 50% or more. The list shows a part of the results.

This experiment deals with Wolbachia pipientis. The experiment is described as follows: Anti-Wolbachia Cell-Based Screen. Type of experiment: functional. Set-up: scale not given: in the data most compounds retested in dose-response had high values. The note with it: 5 µM.
Take `Cc1ccc(OC2(C(=O)O)CCN(C/C=C/c3ccco3)CC2)cn1`: the “Percent Effect” value is recorded as 1.431%.

With `CCOCc1ncn2c1CN(S(=O)(=O)c1cccs1)CC2`, the “Percent Effect” value is on record as -7.388%.

On to `CCC(CC)n1nc(C)cc1NC(=O)CC1CCOCC1`, for which the “Percent Effect” value was 0.9076%.

Regarding `COc1ccccc1S(=O)(=O)CCOC(C)C`, the “Percent Effect” value is on record as 8.609%.

Take `CC(C(=O)O)N1CCc2onc(-c3ccc(F)c(F)c3)c2C1` (centres undefined): the “Percent Effect” value was -3.454%.

As for `Cc1ccc2c(c1)N(C(=O)c1nccnc1N)CC(C)O2` (centres undefined), the “Percent Effect” value is on record as -0.6709%.

Turning to `CN(C)C(=O)c1cc2ncc(C(=O)NC3CC3)cc2n1C`, the “Percent Effect” value is recorded as 122.1%.

As for `CC(CNC(=O)CCCc1ccccn1)c1ccsc1` (centres undefined), the “Percent Effect” value stood at 1.971%.

`CNC(=O)C1Cc2ccccc2CN1CCc1cccs1` (centres undefined): the “Percent Effect” value worked out at 15.23%.

`Cc1cc(C)n(CCC(=O)N2CCC(c3nc(C(C)C)no3)CC2)n1`: the “Percent Effect” value is 8.819%.

In the case of `CN(C)CC(=O)N1CCC2(CCN(Cc3ccccn3)C2=O)C1` (centres undefined), the “Percent Effect” value was found to be -12.92%.

For the compound `CCc1cc(NC(=O)c2cccc(OCC(F)(F)F)n2)[nH]n1`, the “Percent Effect” value was -13.74%.

`CCN1CC(O)CN(C(=O)c2cccc(C(F)(F)F)c2)CC1=O` (centres undefined): the “Percent Effect” value is on record as 106.7%.

As for `N#Cc1cc(NC(=O)c2cscn2)ccc1N1CCC(O)CC1`, the “Percent Effect” value worked out at -15.52%.

Consider `CCCc1nc(C(=O)N2CCn3nc(C(=O)OC)cc3C2)cs1`, for which the “Percent Effect” value came out at 111.4%.

On to `COc1ccc(CN(C)Cc2ccnc(C3CCCO3)n2)cc1` (centres undefined), for which the “Percent Effect” value is listed as 120.3%.

Turning to `CC(C)NC(=O)CN(C)C1CCN(c2ccc(C#N)cn2)CC1`, the “Percent Effect” value stood at -9.804%.

Regarding `CCC1=NN2C(=N)/C(=C/c3cccc(Cl)c3)C(=O)N=C2S1`, the “Percent Effect” value was found to be 3.278%.

For `O=C(CCCc1ccc(F)cc1)N1C[C@@H](CN2CCOCC2)[C@@H](CO)C1`, the “Percent Effect” value was found to be -13.37%.

Turning to `CC(C)(C)c1cn2nc(N3CCCCC3Cn3cncn3)sc2n1` (centres undefined), the “Percent Effect” value was 11.04%.

On to `Cc1ccoc1C(=O)N1CCNCC1C(=O)NCc1ccncc1` (centres undefined), for which the “Percent Effect” value is listed as -11.73%.

As to `Cc1cccc(-c2ccc3nc(C4CCN(CC5CC5)CC4)nn3c2)c1.O=C(O)C(F)(F)F`, the “Percent Effect” value is 10.89%.

Take `COc1c(C)cnc(CN(C)C(=O)c2cccc(NC(N)=O)c2)c1C`: the “Percent Effect” value is recorded as 7.754%.

As to `Nc1nnc(CCNc2ncnc3c2CCN(C(=O)C2CC2)C3)s1`, the “Percent Effect” value was -2.758%.

In the case of `O=C1CC(c2ccccc2)C2(CCN(C(=O)c3cnccn3)CC2)N1` (centres undefined), the “Percent Effect” value turned out to be -7.237%.

As to `COc1cc(N2CCC3(CC(=O)N(Cc4csc(C)n4)C3)C2)ncn1` (centres undefined), the “Percent Effect” value turned out to be 116.5%.

`Cc1nn(C)c(C)c1NC(=O)CCn1ncc2c(C)cccc21`: the “Percent Effect” value was -5.64%.

For the compound `CNC(=O)[C@@H]1[C@@H](c2ccccc2)CN2CCN(Cc3ccccn3)C[C@H]12`, the “Percent Effect” value was 89.14%.

As to `COCc1noc(C2(c3ccc(F)cc3)CCOCC2)n1`, the “Percent Effect” value is -32.93%.

`COCCOC[C@]1(CNCc2ccc(OC)cc2)C[C@@H](O)[C@@H](O)C1.Cl`: the “Percent Effect” value is 6.755%.

Regarding `NC(=O)NC(CC(=O)NCCc1cccc(F)c1)c1ccccc1` (centres undefined), the “Percent Effect” value worked out at -0.165%.

Regarding `CNC(=O)[C@@H]1C[C@H](n2cc(-c3ccc(Cl)cc3)nn2)CN1`, the “Percent Effect” value is listed as 104.7%.

`CN1CCN(CC2CC2)C(=O)c2cnc(N3CCC(CO)CC3)nc21`: the “Percent Effect” value is listed as 85.31%.

As to `O=C(CCN1CCCO1)N1CC[C@@H](c2ccc3ccccc3c2)[C@H](O)C1`, the “Percent Effect” value is given as 7.888%.

As to `CCc1noc(C)c1C(=O)N1CCCC1Cn1nc(C)cc1C` (centres undefined), the “Percent Effect” value was -1.879%.

For the compound `Cc1ccccc1S(=O)(=O)CCOC(C)C`, the “Percent Effect” value came to -3.521%.

As for `CC(C)(C)n1nnnc1CN(CCc1ccccc1)Cc1ccccc1`, the “Percent Effect” value worked out at 189.2%.

Take `COC1CCN(C(=O)Cn2ccc3ccccc32)CC1`: the “Percent Effect” value is given as 0.3613%.

`Cc1noc2ncnc(NC(CC(C)(C)C)c3cccnc3)c12` (centres undefined): the “Percent Effect” value is -8.396%.

For `Cc1cnc(C(=O)N2CCCCC2c2nc(C)cs2)cn1` (centres undefined), the “Percent Effect” value was determined as 81.82%.

With `CN(Cc1ccco1)C(=O)CN1CCCC1Cn1cncn1` (centres undefined), the “Percent Effect” value was determined as 107%.

As to `O=C(Nc1cccnc1-n1cncn1)C1CCC1`, the “Percent Effect” value is reported as -13.11%.

Consider `COCCN1CCc2ncc(CN(C)C)n2CC1`, for which the “Percent Effect” value is on record as -10.98%.

In the case of `Cc1ccc2c(c1)c(CNC(=O)C1CCCN(CC(N)=O)C1)nn2C` (centres undefined), the “Percent Effect” value came to -18.62%.

`Cc1nc(C(C)C)sc1C(=O)N1CCC(C(N)=O)CC1`: the “Percent Effect” value came out at 81.6%.

Consider `CC(C)Oc1cc(N2CCC(C(N)=O)CC2)nc(N)n1`, for which the “Percent Effect” value is listed as 11.1%.

As to `Cc1nn(CC(=O)N2CCC3(CN(C)C(=O)O3)C2)c(=O)c2ccccc12` (centres undefined), the “Percent Effect” value turned out to be 94.98%.

In the case of `Cc1ncsc1CCN1CCN(C(=O)c2ccc(=O)[nH]c2)CC1`, the “Percent Effect” value is 12.93%.

`Cc1nn(CCO)c(C)c1CNC1CCCCc2ccccc21` (centres undefined): the “Percent Effect” value was 2.659%.

`O=c1ccc2c(n1Cc1cccnc1)CCC(NCc1cccnc1)C2` (centres undefined): the “Percent Effect” value is -5.878%.

On to `CCc1nc(CNC(C)c2cccc(N3CCCC3=O)c2)cs1.Cl` (centres undefined), for which the “Percent Effect” value was 4.92%.

As for `CN(CCO)Cc1cc(Cl)ccc1OCC(O)CN1CCCCCC1` (centres undefined), the “Percent Effect” value is 92.98%.

For the compound `CCN(CC)C1(Cc2cc(-c3ccccn3)on2)COC1`, the “Percent Effect” value is given as -7.749%.

`Cc1ccc(NC(=O)CSCc2cccnc2)nc1`: the “Percent Effect” value came to 4.357%.

In the case of `Cc1cncc(C(=O)N2CCCCC2c2nc[nH]n2)c1` (centres undefined), the “Percent Effect” value came out at 2.614%.

As to `CCC(C(=O)N(C)C)N1CCC(c2nccn2Cc2cscn2)CC1` (centres undefined), the “Percent Effect” value was -0.1258%.

For `Cc1c(C(=O)NC2CCCC2)nnn1-c1ccccc1`, the “Percent Effect” value is given as -16.4%.

As for `COCCNC(=O)NCC(C)c1ccccc1OC` (centres undefined), the “Percent Effect” value is reported as -10.13%.

On to `Cc1ccc(-n2ncc(C(=O)N(C)C3CCN(C)CC3)c2N)cc1C`, for which the “Percent Effect” value was 137.5%.

`CCc1noc(CC)c1CC(=O)N1CCN(C(=O)C2CCCC2)CC1`: the “Percent Effect” value is reported as -21.61%.

Consider `Cc1nc2c(c(C)c1CC(=O)NCc1ccc(F)cc1)c(=O)[nH]n2C`, for which the “Percent Effect” value was found to be 91.6%.

With `Cc1cc(C)n(-c2ccc(CNCc3ccc(OC(C)C)cc3)cn2)n1`, the “Percent Effect” value turned out to be -13.05%.

On to `CNS(=O)(=O)c1ccccc1N1CCN(C(=O)C(C)C)CC1`, for which the “Percent Effect” value is -15.34%.

As for `N#Cc1cc(F)c(NCCc2cccnc2)c(F)c1`, the “Percent Effect” value amounted to 0.2383%.

As for `CCN(CC(F)(F)F)C(=O)C1CCCN(Cc2nc(C)c(C)o2)C1` (centres undefined), the “Percent Effect” value is recorded as -1.409%.

Regarding `Cc1csc([C@H]2C[C@@H]3CCN(C(=O)c4ccnnc4)C[C@H]3O2)n1`, the “Percent Effect” value is reported as -2.379%.

For the compound `CN1CC2(CCN(C(=O)Cc3ccccn3)CC2)OCC1=O.O=C(O)C(F)(F)F`, the “Percent Effect” value was 23.75%.

As for `CCc1nnc(C2Cc3ccccc3CN2Cc2nc(C3CC3)no2)o1` (centres undefined), the “Percent Effect” value is -3.635%.

Take `Cc1cc(N2CCOC(C(F)(F)F)C2)nc(-c2ccccc2)n1` (centres undefined): the “Percent Effect” value worked out at 4.501%.

The values above are taken from ChEMBL document CHEMBL3988442, “University of Dundee, Small-Polar-MMV Screening Library” (2021).
